Active and inactive are the calls of the source. How the source made its calls: active means hit-call score of the fitted dose curve at least 0.9, where 1 is the maximum; inactive means score below 0.9.
Experiment: ATG_M_19_CIS: Attagene CIS-FACTORIAL HepG2 Assay for M19 Transcription Factor (Internal Marker) (AID 2282939)
Details: HepG2 Attagene CIS-FACTORIAL M19 internal marker reporter; actives raise or lower the signal
Procedure: ATG_CIS is a cell-based, multiplexed-readout assay that uses HepG2, a human liver cell line, with measurements taken at 24 hours after chemical dosing in a 24-well plate.ATG_M_19_CIS is one of 52 assay component(s) measured or calculated from the ATG_CIS assay. It is designed to make measurements of mRNA induction, a form of inducible reporter, as detected with fluorescence intensity signals by Reverse transcription polymerase chain reaction (RT-PCR) and Capillary electrophoresis technology.Data from the assay component ATG_M_19_CIS was analyzed into 1 assay endpoint. This assay endpoint, ATG_M_19_CIS, was analyzed with bidirectional fitting relative to DMSO as the negative control and baseline of activity. Using a type of inducible reporter, measures of mRNA for gain or loss-of-signal activity can be used to understand the background control at the transcription factor-level as they relate to the gene . Furthermore, this assay endpoint can be referred to as a secondary readout, because this assay has produced multiple assay endpoints where this one serves a background control function. To generalize the intended target to other relatable targets, this assay endpoint is annotated to the background measurement intended target family, where the subfamily is internal marker.
Human liver HepG2 cells are transiently transfected with multiple reporter transcription units (MRTUs) in 6-well plates using FuGene 6 reagent (Roche; 3 ml FuGene/1 mg DNA). The MRTU constructs are regulated by a cis-regulating element (promoter). […] A major difference between the CIS and TRANS system is that in CIS activities of endogenous TFs are measured, whereas the TRANS assay evaluates changes in activities of exogenous, chimeric NR-Gal4 proteins. […] At the end of 24 hour incubation, total RNA was isolated using TriZol reagent (Invitrogen). The isolated RNA is then reverse-transcribed using oligo(dT) primer and Mo-MLV reverse transcriptase (Invitrogen) with DNAse I (Ambion) treatment for 30 min. The one-tenth of the produced cDNA was amplified by PCR using Taq DNA polymerase (Invitrogen) and two reporter sequence-specific primers. The PCR products were fluorescently labeled by primer extension with 6-arboxyfluorescein (6-FAM) 5'-labeled reporter sequence-specific primer (2 min at 95 C, 20 s at 68 C and 10 min at 72 C) and these products were digested with 5U of HpaI (New England Biolabs) for 2h at 37 C. The fragments were purified using Qiaquick PCR columns (Qiagen), analyzed on an ABI 3130xL genetic analyzer (Applied Biosystems) with peak positions identified by using a set of X-rhodamine (ROX)-labeled MapMarker1000 molecular weight standards (BioVentures). The raw capillary electrophoresis data was processed using Attagraph software (Attagene).

outcome, inactive:
C[Si](C)O[Si](C)(C)O[Si](C)(C)O[Si](C)C
Cc1ccc(N)c([N+](=O)[O-])c1
Nc1ccc(Cl)cc1Cl
C=CC(=O)OCCOC1C2CCC1C1CC=CC12 (stereo not given)
CCCCCC(C)O (stereo not given)
O=c1[nH]c(=O)c2[nH]c(=O)[nH]c2[nH]1
N[C@H]1C(O)O[C@H](CO)[C@H](O)[C@@H]1O (stereo not given in full)
NC(=O)NNC(N)=O
O=C(c1ccc(O)cc1)c1ccc(O)cc1O
Cc1cc(C)c(C)cc1C
O=C(Nc1ccccc1SSc1ccccc1NC(=O)c1ccccc1)c1ccccc1
CC1(C)[C@H]2CC[C@]1(C)C(=O)C2
Nc1ccc(Oc2ccc(N)c(N)c2)cc1
Cn1c([N+](=O)[O-])cnc1COC(N)=O
O=C(O)c1ccccc1Nc1cccc(C(F)(F)F)c1
O=Cc1ccc(CO)o1
Cc1cccc(C(=O)O)c1
SCCc1cnccn1
CC(=O)Oc1ccc(C(C)=O)cc1
C=C[C@](C)(O)CC[C@@H]1[C@@]2(C)CCCC(C)(C)[C@@H]2CC[C@@]1(C)O
CCCCCCC(O)CO (stereo not given)
COC(=O)c1ccccc1OC
O=C1CCCC1
[Cl][Bi]([Cl])([c]1ccccc1)([c]1ccccc1)[c]1ccccc1
O=C(O)C(c1ccc(Cl)cc1)c1ccc(Cl)cc1
CCC(=O)Oc1ccc(/C(CC)=C(\CC)c2ccc(OC(=O)CC)cc2)cc1
CC(C)=CC1CC(C)CCO1 (stereo not given)
CCCCCC/C=C\CCCCCCCC(=O)O
CC(=O)Nc1nnc(S(N)(=O)=O)s1
COCCOCCOCCOCCOC
C=C(C)[C@H]1CC=C(C)CC1
CC(C)c1ccc2cc(C(C)C)ccc2c1
CCCOCCOCCOCCO
COC(=O)/C=C/C(C)=C\C=C\C(C)=C\C=C\C=C(C)\C=C\C=C(C)\C=C\C(=O)O
CCCCC/C=C\C/C=C\CCCCCCCC(=O)OC
Nc1ccc(N)c(Cl)c1
Nc1cccc(C(F)(F)F)c1
CCCCCCCCCCCCCCCC(=O)OCC
CCOC(F)(F)C(F)(F)C(F)(F)C(F)(F)F
CC(C)c1ccc2c(C(C)C)cc(C(C)C)c(S(=O)(=O)O)c2c1

— PubChem BioAssay (EPA / NIEHS)
